Screening results: PubChem, National Center for Advancing Translational Sciences (NCATS)
Pol iota inh = DNA polymerase iota (human) inhibition; Q9UNA4; Pol iota fluorescent replication assay, 10 min; Potency, µM (highest dose often 115 µM), hits mostly inhibitors; actives 1% (n = 390,000); AID 588590
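Pol iota at 10 nM preincubated 15 min with compounds at room temperature; reaction started with fluorescent substrate, 50 nM final. Fluorescence read kinetically at 0 and 10 min; buffer-only wells as negative control.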
TDP1 block = blocks human tyrosyl-DNA phosphodiesterase 1; recombinant TDP1, AlphaScreen DNA substrate cleavage; Potency, µM (doses to about 130 µM), actives largely listed as inhibitors; actives 0.28% (n = 350,000); AID 485290; further: nearly all actives have a fitted effect of over 40% in size
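Recombinant human Tdp1 (E. coli-expressed, 1 nM final) preincubated with compounds 15 min at room temperature, then 5'-biotin/3'-phosphotyrosine-FITC DNA substrate (15 nM final) added for 5 min. AlphaScreen beads (10 ug/ml final) added 10 min; cleavage lowers signal.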
Pol eta inh-1 = inhibitors of human DNA polymerase eta | recombinant Pol eta, fluorescent DNA replication assay | Potency, µM (highest dose often 114 µM), hits mostly inhibitors | actives 1.2% (n = 390,000) | AID 588591
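Fluorescent replication assay: 50 nM final substrate added after a 15 min room-temperature compound preincubation with 10 nM enzyme. Signal taken at 0 min and again at 10 min.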
Pol beta inh = DNA polymerase beta (human) inhibition | P06746 | Pol beta primer extension/strand displacement, fluorescence kinetic | Potency, µM (doses to about 114 µM), usual class: inhibitors | actives 1.3% (n = 340,000) | AID 485314
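Values derive from four-parameter Hill fits of normalized kinetic data: reads at 0 and 10 min following addition of 50 nM substrate to 10 nM Pol beta preincubated 15 min with compound.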
Pol kappa inh-1 = inhibitors of human DNA polymerase kappa. Q9UBT6. purified Pol kappa, fluorescent DNA synthesis assay, 10 min. Potency, µM (top dose mostly 107 µM), most hits filed as inhibitors. actives 0.53% (n = 400,000)
Target sequence (Q9UBT6 whole entry, looked up): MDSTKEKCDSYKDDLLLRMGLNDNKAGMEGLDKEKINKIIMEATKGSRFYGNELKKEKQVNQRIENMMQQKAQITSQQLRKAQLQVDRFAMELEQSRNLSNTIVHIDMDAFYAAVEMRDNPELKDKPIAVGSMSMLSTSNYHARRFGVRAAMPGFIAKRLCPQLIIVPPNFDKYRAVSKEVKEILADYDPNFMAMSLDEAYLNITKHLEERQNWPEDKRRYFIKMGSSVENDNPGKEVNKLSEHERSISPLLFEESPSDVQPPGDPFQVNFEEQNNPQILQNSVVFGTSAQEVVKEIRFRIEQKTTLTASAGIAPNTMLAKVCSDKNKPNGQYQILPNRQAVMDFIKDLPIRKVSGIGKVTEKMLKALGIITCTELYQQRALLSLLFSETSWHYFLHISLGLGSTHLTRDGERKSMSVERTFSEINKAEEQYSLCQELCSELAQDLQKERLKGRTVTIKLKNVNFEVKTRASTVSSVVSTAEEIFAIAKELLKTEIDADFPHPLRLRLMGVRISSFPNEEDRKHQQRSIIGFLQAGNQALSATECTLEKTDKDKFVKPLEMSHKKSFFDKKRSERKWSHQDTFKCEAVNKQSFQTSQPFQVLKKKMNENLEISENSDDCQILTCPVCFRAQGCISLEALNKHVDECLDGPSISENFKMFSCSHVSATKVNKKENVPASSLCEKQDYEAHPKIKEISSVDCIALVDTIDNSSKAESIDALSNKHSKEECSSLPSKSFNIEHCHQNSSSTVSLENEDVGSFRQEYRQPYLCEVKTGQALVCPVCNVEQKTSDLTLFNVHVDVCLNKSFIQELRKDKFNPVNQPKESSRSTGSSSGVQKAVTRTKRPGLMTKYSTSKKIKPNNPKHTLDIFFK
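Readout: fluorescence, taken kinetically at 0 and 10 min. Conditions: 10 nM Pol kappa, 15 min RT compound preincubation, 50 nM substrate final. Controls: enzyme-free buffer wells.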
TbPGK inh = blocks T. brucei phosphoglycerate kinase. actives 79% (n = 500). shares compounds with Pol kappa inh-1. Potency, µM (titrated, usually from 57.5 µM), hits mostly inhibitors. TbPGK coupled GAPDH assay, Kinase-Glo luminescence; further: nearly all actives have a fitted effect of over 65% in size
POLI cherry-pick = Confirm cherry-picked inhibitors of human polymerase iota; shares compounds with Pol kappa inh-1; Pol iota primer extension, TAMRA/BHQ fluorescence; Potency, µM, hits mostly inhibitors; actives 77% (n = 1,500)
Pol kappa inh-2 = confirmation of human DNA polymerase kappa inhibitors | purified Pol-kappa, fluorescent strand-displacement substrate | actives 76% (n = 920) | shares compounds with Pol eta inh-1 | Potency, µM, actives largely listed as inhibitors
Pol eta inh-2 = Pol eta (human) inhibition, cherry-pick confirmation | shares compounds with Pol eta inh-1 | Pol eta primer extension, TAMRA/BHQ fluorescence, 10 min | Potency, µM, usual class: inhibitors | actives 64% (n = 2,600) | AID 720502
Numbers stand for hits. In the library only some 2.4% were active in any assay of this set; here they are far more common. The call rests on the fitted dose curve; in most records, active means well fitted curve in the direction sought with a large enough effect; inconclusive means small, poorly fitted or top-dose-only effect, or another doubt; inactive means no such curve, though single readings can be large; an effect the other way counts as inactive or inconclusive.

What do the screens show for `O=C(CCC1N=C2c3ccccc3N=C(SCc3ccccc3F)N2C1=O)NCc1ccccc1` (stereo not drawn)?
Pol iota inh: inactive; TDP1 block: inactive; Pol eta inh-1: inactive; Pol beta inh: inactive; Pol kappa inh-1: inactive

Results for O=C(O)C1Oc2cc3ccccc3cc2O1 ?
Pol iota inh: 28µM; Pol eta inh-1: 18µM; Pol beta inh: 7.9µM; Pol kappa inh-1: inactive; POLI cherry-pick: 75; Pol kappa inh-2: 8.4; Pol eta inh-2: 48

How did COc1cc(/C=C2\SC(=O)N(Cc3ccc(F)cc3)C2=O)cc([N+](=O)[O-])c1O do in these assays?
Pol iota inh: inactive; TDP1 block: inactive; Pol eta inh-1: 50.1µM; Pol beta inh: inactive; Pol kappa inh-1: inactive; POLI cherry-pick: 84.4; Pol kappa inh-2: 26.7; Pol eta inh-2: 75.7

What do the screens show for `CCOc1ccc(S(=O)(=O)N2CCC(N3CCN(Cc4ccc(C)cc4)C(=O)C3=O)CC2)cc1`?
Pol iota inh: inactive; TDP1 block: inactive; Pol eta inh-1: inactive; Pol beta inh: inactive; Pol kappa inh-1: inactive

What do the screens show for `Cc1nc2ccc3nc(NC(=O)c4ccco4)sc3c2s1`?
Pol iota inh: inconclusive; Pol eta inh-1: inconclusive; Pol kappa inh-1: inconclusive; Pol eta inh-2: inconclusive

How did O=C1/C(=C/c2ccc(O)c(O)c2)Oc2cc(O)ccc21 do in these assays?
Pol iota inh: inconclusive; Pol eta inh-1: 20µM; Pol beta inh: inactive; Pol kappa inh-1: 28.2µM; POLI cherry-pick: 23.8; Pol eta inh-2: 33.8

How did O=S(=O)(O)c1ccc(O)c2cc(Nc3ccccc3)ccc12 do in these assays?
Pol iota inh: inconclusive; Pol eta inh-1: 0.794µM; Pol kappa inh-1: 2.82µM; TbPGK inh: 0.651µM; POLI cherry-pick: 0.67; Pol kappa inh-2: 0.532; Pol eta inh-2: 0.757

What do the screens show for `O=C(/C=C/c1ccc(O)c(O)c1)OC1C[C@](O)(C(=O)O)C[C@@H](O)[C@H]1O` (stereo partly drawn)?
TDP1 block: inactive

How did O=c1ccc2c(-c3ccccc3)c3ccc(O)cc3oc-2c1 do in these assays?
Pol iota inh: 31.6µM; Pol eta inh-1: 39.8µM; Pol beta inh: 7.94µM; Pol kappa inh-1: inconclusive; POLI cherry-pick: 33.6; Pol kappa inh-2: 2.99; Pol eta inh-2: 10.7

Results for COc1ccc2[nH]c3c(=O)n(CCCN4CCOCC4)cnc3c2c1 ?
Pol iota inh: inactive; TDP1 block: inactive; Pol eta inh-1: inactive; Pol beta inh: inactive; Pol kappa inh-1: inactive

What do the screens show for `Cc1cccc(C)c1NC(=O)CN1C(=O)S/C(=C\c2cccn2C)C1=O`?
Pol iota inh: inactive; TDP1 block: inactive; Pol eta inh-1: inactive; Pol beta inh: inactive; Pol kappa inh-1: inactive

What do the screens show for `COC(=O)Cc1cc(=O)oc2cc(OC)ccc12`?
Pol iota inh: inactive; TDP1 block: inactive; Pol eta inh-1: inactive; Pol beta inh: inactive; Pol kappa inh-1: inactive

How did Cc1ccc(/C=C2\Oc3c(ccc(O)c3CN3CCN(CCO)CC3)C2=O)cc1 do in these assays?
Pol iota inh: inactive; TDP1 block: inactive; Pol eta inh-1: inactive; Pol beta inh: inactive; Pol kappa inh-1: inactive

Results for Cc1cc(C(=O)NNC(=O)/C=C/c2ccco2)c(C)o1 ?
Pol iota inh: 3.2µM; TDP1 block: inactive; Pol eta inh-1: 2.2µM; Pol kappa inh-1: 22µM; TbPGK inh: 16µM; POLI cherry-pick: inconclusive; Pol eta inh-2: 17

What do the screens show for `O=C1ON=C(c2ccccc2)/C1=C/c1ccc(-c2ccccc2[N+](=O)[O-])o1`?
Pol iota inh: inconclusive; TDP1 block: inactive; Pol eta inh-1: 22µM; Pol beta inh: inactive; Pol kappa inh-1: inactive; POLI cherry-pick: inconclusive; Pol eta inh-2: 48

What do the screens show for `NCC(O)c1ccc(O)c(O)c1` (stereo not drawn)?
Pol iota inh: 35.5µM; TDP1 block: inconclusive; Pol eta inh-1: inconclusive; Pol beta inh: 35.5µM; Pol kappa inh-1: 7.52µM; POLI cherry-pick: 47.4; Pol eta inh-2: inconclusive

How did CN(C)c1ccc(C=O)c(Cl)c1 do in these assays?
Pol iota inh: inactive; Pol kappa inh-1: inactive

Results for O=c1oc2ccccc2c2oc3cc(O)c(O)cc3c12 ?
Pol iota inh: 3.16µM; TDP1 block: inactive; Pol eta inh-1: 4.47µM; Pol beta inh: inactive; Pol kappa inh-1: 5.01µM; POLI cherry-pick: 21.2; Pol kappa inh-2: 67; Pol eta inh-2: 21.3

What do the screens show for `O=S(=O)(O)c1cc(O)c2cc(Nc3ccccc3)ccc2c1`?
Pol iota inh: 3.16µM; Pol eta inh-1: 2.82µM; Pol kappa inh-1: 31.6µM; TbPGK inh: 9.19µM; POLI cherry-pick: 29.9; Pol kappa inh-2: 3.36; Pol eta inh-2: 16.9

How did CCS(=O)(=O)c1nn2c(N)c(/C=C3/C=CC(=O)C(OC)=C3)c(=O)nc2s1 do in these assays?
Pol iota inh: inactive; TDP1 block: inactive; Pol eta inh-1: inconclusive; Pol beta inh: inactive; Pol kappa inh-1: inactive

What do the screens show for `O=C(O)c1ccc(/C=N/NC(=O)c2cc(-c3ccc4c5c(cccc35)CC4)n[nH]2)cc1`?
Pol iota inh: inconclusive; Pol eta inh-1: 25µM; Pol beta inh: 28µM; Pol kappa inh-1: inconclusive; POLI cherry-pick: 60; Pol kappa inh-2: 12; Pol eta inh-2: 38

How did COc1ccc(C=C2c3ccccc3C(=O)c3ccccc32)cc1O do in these assays?
TDP1 block: inactive; Pol kappa inh-1: inactive

Results for CC(C)(C)n1ncc2c(=O)n(Cc3ccc(Cl)cc3F)cnc21 ?
Pol iota inh: inactive; Pol kappa inh-1: inactive

What do the screens show for `CC[C@H](C)[C@H](NC(=O)[C@H](CC(=O)O)NC(=O)[C@H](CC(N)=O)NC(=O)[C@@H](NC(=O)[C@H](CCCNC(=N)N)NC(=O)[C@@H](NC(=O)[C@@H](NC(=O)[C@@H](NC(=O)[C@@H](NC(=O)[C@H](CCCCN)NC(=O)[C@@H](NC(=O)[C@H](CC(C)C)NC(=O)[C@@H](NC(=O)[C@H](CCCCN)NC(=O)[C@@H](NC(=O)[C@H](CC(=O)O)NC(=O)[C@H](CC(=O)O)NC(=O)[C@H](CCC(N)=O)NC(=O)[C@@H](NC(=O)[C@H](CCCCN)NC(=O)[C@H](CCC(N)=O)NC(=O)[C@@H](NC(=O)[C@@H]1CCCN1C(=O)[C@@H](N)C(C)C)[C@@H](C)CC)C(C)C)[C@@H](C)O)[C@@H](C)O)[C@@H](C)CC)[C@@H](C)O)[C@@H](C)CC)C(C)C)[C@@H](C)O)[C@@H](C)CC)C(=O)N[C@@H](CO)C(=O)N[C@@H](Cc1cnc[nH]1)C(=O)N[C@H](C(=O)N[C@@H](CCC(N)=O)C(=O)N[C@@H](CO)C(=O)N[C@H](C(=O)N[C@@H](CO)C(=O)N[C@@H](CO)C(=O)N[C@@H](CCCCN)C(=O)N[C@@H](CCC(N)=O)C(=O)N[C@@H](CCCCN)C(=O)O)C(C)C)[C@@H](C)O`?
TDP1 block: inactive; Pol kappa inh-1: inactive
